Records with an inconclusive call do not appear. Calls of active or inactive are those of the source. The call rests on the fitted dose curve; in most records, active means well fitted inhibition curve with a large enough effect; inconclusive means small, poorly fitted or top-dose-only effect; inactive means flat fitted curve, though single readings scatter.
How the values were obtained:
[1] = biological target: Glutathione peroxidase 1 (Homo sapiens) (UniProt P07203); assay: Primary qHTS Assay for Inhibitors of Recombinant Selenoprotein Glutathione Peroxidase 1 (GPX1) (AID 1845191); further: nearly all actives have a fitted effect of over 65% in size; on activity, negative = inhibition: on the % scale 0 is the no-effect control and ±100 the full control effect
Glutathione peroxidase 1 (Homo sapiens), sequence (P07203 whole entry, looked up): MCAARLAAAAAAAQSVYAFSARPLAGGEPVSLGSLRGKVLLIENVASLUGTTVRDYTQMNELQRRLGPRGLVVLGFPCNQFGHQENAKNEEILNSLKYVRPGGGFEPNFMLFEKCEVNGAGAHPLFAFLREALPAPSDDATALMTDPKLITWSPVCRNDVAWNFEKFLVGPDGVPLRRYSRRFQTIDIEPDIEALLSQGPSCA
Outline: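 GR-coupled readout: NADPH consumption tracked by fluorescence, ex 340/em 450 nm, at t=0 and after 15 min at RT. Final mix 10 nM GPX1, 1 mM GSH, 0.5 mM CHP, 0.5 mM NADPH, 100 nM GR, 0.01% BSA, following 30 min enzyme–compound preincubation.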

[2] = biological target: Phospholipid hydroperoxide glutathione peroxidase GPX4 (Homo sapiens) (UniProt P36969); assay: Primary qHTS Assay for Inhibitors of Recombinant Selenoprotein Glutathione Peroxidase 4 (GPX4) (AID 1845192); further: nearly all actives have a fitted effect of over 65% in size; on activity change, negative = inhibition: series mostly up to about 50 µM; on the % scale 0 is the no-effect control and ±100 the full control effect
Phospholipid hydroperoxide glutathione peroxidase GPX4 (Homo sapiens), sequence (P36969 whole entry, looked up): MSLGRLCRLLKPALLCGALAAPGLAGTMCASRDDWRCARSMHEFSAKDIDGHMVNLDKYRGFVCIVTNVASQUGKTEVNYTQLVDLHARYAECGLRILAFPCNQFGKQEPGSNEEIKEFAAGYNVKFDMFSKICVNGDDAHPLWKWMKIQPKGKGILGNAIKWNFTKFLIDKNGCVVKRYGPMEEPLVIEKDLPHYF
Outline: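 Steps: GPX4 plus compound, 30 min RT; add GR/GSH/NADPH master mix; start with cumene hydroperoxide; read 340/450 nm fluorescence at 0 and 15 min. Finals were 200 nM GPX4, 1 mM GSH, 0.5 mM CHP, 0.5 mM NADPH, 100 nM GR.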

[3] = biological target: Luciferin 4-monooxygenase (Photinus pyralis) (UniProt P08659); assay: Primary firefly luciferase (FLuc) qHTS assay for identification of artifact compounds. (AID 1845220); further: nearly all actives have a fitted effect of over 60% in size;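 on activity change, negative = inhibition: series mostly up to about 54 µM; plate controls were DMSO vehicle for no effect and no enzyme for full effect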
Outline: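 Enzymatic FLuc inhibition assay: compounds pre-exposed to luciferin/ATP (10 uM each) for 15 min, then purified P. pyralis enzyme at 10 nM added. Read-out: luminescence at 5 min.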

[4] = system: Nanoluciferase (engineered Oplophorus gracilirostris luciferase); assay: Primary Nanoluciferase (NLuc) qHTS assay for identification of artifact compounds. (AID 1845222);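 further: NLuc secreted into diluted conditioned medium of S16 cells; series mostly up to about 54 µM; 0% = DMSO and -100% = no enzyme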
Outline: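 S16 cell supernatant NLuc, 1:55; cpds qHTS; 15 min RT dark; Nano-Glo substrate 1:100, 5 min; luminescence; Hill fit of % inhibition.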

C[C@@H]1O[C@@H](O[C@H]2[C@H](O)[C@@H](C(=O)O)O[C@@H](O[C@H]3CC[C@@]4(C)C(CC[C@]5(C)C4CC=C4C6CC(C)(C)CC[C@]6(C(=O)O)CC[C@]45C)C3(C)C)[C@@H]2O[C@@H]2O[C@H](CO)[C@@H](O)[C@H](O)[C@H]2O)[C@H](O)[C@H](O)[C@H]1O (some centres undefined)
inactive: Potency [1] | Potency [2] | outcome [3] inactive [at 11.6 µM] | activity, negative = inhibition [4] -0.245% [at 11.6 µM]

CC(/C=C/C1(O)C(C)CC(O)CC1(C)C)OC1OC(CO)C(O)C(O)C1O (centres undefined)
inactive: Potency [1] | Potency [2] | Potency [3] | Potency [4]

N#Cc1ccc2[nH]c(O)c(-c3ccc(CN4CCOCC4)cn3)c2c1
inactive: Potency [1] | Potency [2] | Potency [3] | Potency [4]

CCC(C)/C=C(C)/C=C/C1=CC2=C(Cl)C(=O)C(C)(OC(C)=O)C(=O)C2=CN1CCCC(=O)O (centres undefined)
inactive: Potency [1] | Potency [2] | Potency [3] | Potency [4]

C/C(=C/CO)CC[C@@H]1[C@@]2(C)CCC[C@](C)(C(=O)O)C2CC[C@@]1(C)O (some centres undefined)
inactive: Potency [1] | Potency [2] | Potency [3] | Potency [4]

C=C1CCC2C(C)(C(=O)O)CC(O)CC2(C)C1CC/C(C)=C/C(=O)O (centres undefined)
inactive: Potency [1] | Potency [2] | Potency [3] | Potency [4]

COc1ccccc1CC(C(=O)O)N(C)C(=O)c1ccccc1 (centres undefined)
inactive: Potency [1] | Potency [2] | Potency [3] | Potency [4]

CC1(C(=O)O)CCCC2(C)C1CCC13CC(CCC21)C1(CO)OC31 (centres undefined)
inactive: Potency [1] | Potency [2] | Potency [3] | Potency [4]

CC1(C)C(O)CCC2(C)C1C(O)C=C1COC(=O)C12O (centres undefined)
inactive: Potency [1] | Potency [2] | Potency [3] | Potency [4]

CC(C)(O)C1CCC2(C)C3C(O)C4C(C13)C42CO (centres undefined)
inactive: Potency [1] | Potency [2] | Potency [3] | Potency [4]

C=CC1(C)C=C2C(=O)CC3C(C)(C)CCCC3(C(=O)O)C2(O)CC1 (centres undefined)
inactive: Potency [1] | Potency [2] | Potency [3] | Potency [4]

COc1ccc2c(c1)O[C@H](O[C@@H]1O[C@H](CO)[C@@H](O)[C@H](O)[C@H]1O)C(=O)N2
inactive: Potency [1] | Potency [2] | Potency [3] | Potency [4]

COc1ccc([C@@H]2N[C@H](C(=O)O)Cc3c2[nH]c2ccccc32)cc1CN1CCN(c2ccccc2F)CC1
inactive: Potency [1] | Potency [2] | Potency [3] | Potency [4]

CCOC(=O)[C@H](CCc1ccccc1)CC1(C(=O)N[C@H]2CCc3ccccc3N(CC(=O)O)C2=O)CCCC1
inactive: Potency [1] | Potency [2] | Potency [3] | Potency [4]

OC[C@H]1O[C@@H](n2cnc3c2NC=NC[C@H]3O)C[C@@H]1O
inactive: Potency [1] | Potency [2] | Potency [3] | Potency [4]

CNC(=O)Nc1ccc(OC)c(NC(=O)NC(=O)c2cc(F)c(F)cc2Cl)c1
inactive: Potency [1] | Potency [2] | Potency [3] | Potency [4]

CC1(CO)CC[C@]2(C(=O)O[C@@H]3O[C@H](CO)[C@@H](O)[C@H](O)[C@H]3O)CC[C@]3(C)C(=CCC4[C@@]5(C)CC[C@H](O[C@@H]6O[C@H](C(=O)O)[C@@H](O)[C@H](O)[C@H]6O)C(C)(C)C5CC[C@]43C)C2C1 (some centres undefined)
inactive: Potency [1] | Potency [2] | activity change, negative = inhibition [3] -2.66% [at 11.6 µM] | activity, negative = inhibition [4] 2.96% [at 11.6 µM]

CC(NC(=O)CC(=O)O)c1nc2ccccc2c(=O)[nH]1 (centres undefined)
inactive: Potency [1] | Potency [2] | Potency [3] | Potency [4]

CC1(C)CCC(C)(C)c2cc3c(cc21)Sc1ccccc1N=C3c1ccc(C(=O)O)cc1
inactive: Potency [1] | Potency [2] | Potency [3] | Potency [4]

CC1CC(O)CC(C)(C)C1(O)CCO (centres undefined)
inactive: Potency [1] | Potency [2] | Potency [3] | Potency [4]

CC(=O)c1c(C)cc(O[C@@H]2O[C@H](CO)[C@@H](O)[C@H](O)[C@H]2O)cc1O
inactive: Potency [1] | Potency [2] | Potency [3] | Potency [4]

CN1C(=O)c2ccccc2NC(=O)[C@]12O[C@@H]2c1cccc(O)c1
inactive: Potency [1] | Potency [2] | Potency [3] | Potency [4]

COc1ccc2c3c1O[C@H]1C[C@@H](O)C=C[C@@]31CCN(C)C2
inactive: Potency [1] | Potency [2] | Potency [3] | Potency [4]

OCC1=CC[C@@H]2C=CO[C@@H](O[C@@H]3O[C@H](CO)[C@@H](O)[C@H](O)[C@H]3O)[C@H]12
inactive: Potency [1] | Potency [2] | Potency [3] | Potency [4]

OCCc1ccc(O[C@@H]2O[C@H](CO)[C@@H](O)[C@H](O)[C@H]2O)c(O)c1
inactive: Potency [1] | Potency [2] | Potency [3] | Potency [4]

CCc1c(CC(N)=O)c2cc(OCCCP(=O)(O)O)ccc2n1Cc1ccccc1
inactive: Potency [1] | Potency [2] | Potency [3] | Potency [4]

Reference: PubChem BioAssay (NCATS)
